According to the supplement of paper PMC6555819:

What follows are sequences tested on VDR:RXRa (NR concentration 270 nM, RXRa partner concentration 90 nM) (assay: PBM binding z-score (relative to random genomic background probes); higher = stronger binding; sequences stand for … in GC…GCGATTGACAGCGTAGAATGAAGG).
Experimental: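 Protein-binding microarray (Agilent 4x180K custom design, double-stranded 60-nt probes: 5' GC cap, 34-nt variable region, 24-nt constant primer region; full probe sequence given). Purified or IVT nuclear receptor:RXRα heterodimers (3:1 NR:RXRα, mostly 270:90 nM) or homodimers were incubated for 1 h in PBS with 2% milk and no ligand, then detected with Alexa488 antibodies. Fluorescence from o1-orientation probes (~5 replicates averaged) was converted to z-scores against 500 random hg19 background probes. Variable regions are seed direct-repeat (DR0–DR5) sites, all their single-nucleotide variants and half-site ablations.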

Sequence	PBM binding z-score
TCTGCTAGGTCAACGATGGTCATCTAATCTGCTA	2.16
ATCTCTAGGGAAAGTTCAGTGAAAGATCGATAGA	1.12
AATACAGGGTCACTAGCCCAGAGTAGGTACGAAT	4
CGTTCAAGGTCAGCAGGTCAGTGAAAGCGACGTG	4.25
GCAGACAGGTGAAACGCAGGTAACTTAGGGTGGC	-0.477
ATCGAAAGGCCGAAGGTGAGTATACCCACCCGAA	-0.338
TCGAGTAAGTTAGTCGGGGCATTCAGCCAACATA	-0.133
CCTCGGAAGACAACAGGAGGTCAGAGCTGCCAGA	1.5
TCGATTAGTTGATTAGGGCAACCGAAACAGCGGA	0.219
ATATGTAGGTTAGCTGGGGTCATGCAGACTAGGC	5.85
GCTTACGGGTCAATGGTTATAGCATGAATAGAAT	2.99
TCTTGTAGATCAATAGGAGGTTAAGAAAGATCGA	0.721
CCTACTGGGCCACGAAAGGTCAGTGATTCAGTGA	1.72
AAAGACAGGTGAGTGAAGGTAACTCAGCTGGACG	-0.172
ATCTCTAGGTAAAGTGCAGTGAAAGATCGATAGA	0.146
GCTAGCAGGCCATTTGGGTCAGTCAATGACGGGC	0.157
GCTATGAGTTGAAAGGGCAACCGAATGATTCTCG	1.2
CCTACTGGGCCAAAAAGGTCATTTATGCCGATAA	4.44
ACAGACAGGTGATGAAGGTAACGCAGGCTATCAT	-0.0633
GGAACGAGGGCAAGTTGATATCAGAGTTTGATGG	1.42

Sequence	PBM binding z-score
TCGAGTAGGTTAGTCGGGGCGTTCAGCCAACATA	1.48
CGTCCAAGGTCAGAGAGGTGAGTGAATGCCGAGT	4.78
ATACCAAGGTGATCGTGAGGTTGTTGATACTAAC	0.679
TCTTGCAGATCAGCAGGTTAAGAAAGCTGGCCAA	-0.0921
GCTAGCAGGCCATTTGTGTCACTCAATGACGGGC	-0.481
CGTCCAATGTCATAGGAGGTCAGTGAAGACAGAT	3.45
CAGACTAGGTCAGGGCCAGTATAGGAGGAACGTT	-0.0309
ATATGTAGGTTACATCCGGGTCATGCAGGCTATG	3.8
CGAACTTGGTCATTGACAGGACAGTGAATAGTAA	0.0642
ATCTCTAGGTAAGACTCAGTTCATTGAAGAACGC	2.42
CATTACGGGTCACTGACAGGTTATAGCATTTGGA	4
CAAACTAGGTCACGAAAGGTAAAAGTCGAATGAC	3.25
AGTCAAAGTTCAGGACGAGGTAACATAAAGCACG	3.13
AGAATGAGGTTATACGTAGATCAAGGAAGAAAGT	1.33
ACTCGGACGACAAAGGTCAGAGCTACGCCAGTGA	2.76
ACTTACGGGTCAGCGAGGTTATAGCACGCGTATA	6.97
ATATGTAGGTTAAGGGCCATTCAGGTTGGTTCGC	1.01
AGAATGAGGTTATTAAGATCAAGGAATTGCGGTC	3.11
CCTCGGAGGACAAGAGGAGGTCAGAGCTGCCAGA	1.48
CAAACTAGGACACAGAGGTCAAAGTCCGTGCGTA	5.69
